Results on 20 compounds are retold here after PubChem BioAssay AID707 (Columbia University Molecular Screening Center, 2007).

Hit rate of the full screen: of about 91,000 compounds, about 310 (0.34%) were called active. The entries come from a sample that favours actives as a whole. A number with no mark means an inactive call. Cut-off read from the data, not from the text of the source: active = inhibition above about 80%; inactive = the rest.

This assay deals with Bifunctional epoxide hydrolase 2 (Homo sapiens) (UniProt P34913). Nature of the assay: soluble epoxide hydrolase inhibitors, primary screen, biochemical, human sEH (AID 707). To be noted: recombinant human sEH enzymatic activity assay; at 2 µM; hits give high values.
Chain of Bifunctional epoxide hydrolase 2 (Homo sapiens) (P34913 whole entry, looked up): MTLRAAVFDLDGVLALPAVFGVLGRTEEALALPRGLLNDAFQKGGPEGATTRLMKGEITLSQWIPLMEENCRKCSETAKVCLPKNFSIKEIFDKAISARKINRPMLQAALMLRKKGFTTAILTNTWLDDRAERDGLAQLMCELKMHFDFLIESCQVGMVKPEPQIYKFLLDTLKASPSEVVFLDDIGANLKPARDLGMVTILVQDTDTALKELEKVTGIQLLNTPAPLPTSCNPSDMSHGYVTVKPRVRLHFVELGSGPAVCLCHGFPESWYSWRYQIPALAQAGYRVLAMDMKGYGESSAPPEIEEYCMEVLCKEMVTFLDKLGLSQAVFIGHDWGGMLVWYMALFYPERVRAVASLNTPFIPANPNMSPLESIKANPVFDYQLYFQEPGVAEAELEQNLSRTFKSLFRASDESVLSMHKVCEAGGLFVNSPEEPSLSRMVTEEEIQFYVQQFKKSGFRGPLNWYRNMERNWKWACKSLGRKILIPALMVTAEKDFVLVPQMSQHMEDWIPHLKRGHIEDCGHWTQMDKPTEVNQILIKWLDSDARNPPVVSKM
A word on the inhibition: it is the drop in the measured response relative to a control, in per cent. As for `Cc1cccc(-n2ncc(C#N)c2-n2cccc2)c1`, the inhibition is 0.9%.

As to `O=C(CN1CCN(S(=O)(=O)c2ccc(Cl)s2)CC1)NCc1ccc(Cl)cc1`, the inhibition is -1.1%.

As for `O=C(CSc1ncnc2c1cnn2CCc1ccccc1)Nc1ccc(F)cc1`, the inhibition is 20.5%.

On to `Cc1ccc2nc(Nc3ccccc3O)nc(-c3ccccc3)c2c1`, for which the inhibition was 0.8%.

`CC(C)NC(=O)NC(=O)COC(=O)c1ccc(NC(=O)CC#N)cc1`: the inhibition is -6%.

In the case of `N#C/C(=C/c1ccc(Cl)cc1)NC(=O)c1ccccc1`, the inhibition was 3.7%.

`O=Cc1c(N2CCN(c3cccc(Cl)c3)CC2)nc2ccccn2c1=O`: the inhibition is 1.4%.

With `N/C(=N\OC(=O)c1cc(-c2ccccc2)nc2ccccc12)c1ccncc1`, the inhibition was -2%.

With `O=C1CSC(c2ccccc2)N1c1nc(-c2ccc(Cl)cc2Cl)cs1` (stereo not given), the inhibition was 10.5%.

Take `Cc1cc(/C=C2/SC(=O)N(CC(=O)OC(C)C)C2=O)c(C)n1C`: the inhibition was -9.2%.

For `CCOC(=O)NCc1ccc2c(c1)OCO2`, the inhibition is 4.7%.

As for `O=C(O)c1ccccc1NC(=S)NC(NC(=O)c1ccccc1[N+](=O)[O-])C(Cl)(Cl)Cl` (stereo not given), the inhibition is 7.4%.

In the case of `Cc1nnsc1S(=O)(=O)Cc1ccccc1Cl`, the inhibition is 4.8%.

Take `O=C(Nc1ccc(-n2ccnc2P(=O)(O)c2ccccc2)cc1)c1ccccc1Br`: the inhibition is -9.1%.

Turning to `Cc1ccc(-c2nn(-c3ccccc3)cc2/C=N/NC(=O)c2ccc3c(c2)OCO3)cc1`, the inhibition was -6.2%.

As to `CCCCn1c(=S)[nH]c2cc(S(=O)(=O)N3CCCCC3)ccc21`, the inhibition is 6.5%.

Consider `COc1ccc(C(=O)Nc2ccccc2C(=O)N/N=C/c2ccccc2OC)cc1`, for which the inhibition was 4.7%.

In the case of `CON(C)S(=O)(=O)c1ccc2c(c1)NC(=O)C1CCCN21` (stereo not given), the inhibition is -14.7%.

On to `Cc1ccccc1OC/C(O)=C(\C#N)c1nc2ccccc2[nH]1`, for which the inhibition is -13.4%.

Take `O=c1cc(N2CCN(Cc3ccccc3)CC2)c(-c2ccccc2)n[nH]1`: the inhibition was 5.8%.
